Results from PubChem BioAssay (Tox21).
Records with an inconclusive call do not appear. Unmarked numbers belong to inactive results. The source made the active and inactive calls. Calls follow the shape of the dose curve; as a rule, active = well fitted cell-killing curve with a large enough effect in the repeat runs; inconclusive = weak or mixed curves, or effect the other way; inactive = flat fitted curve, though single readings scatter.

experiment: cAMP Responsive Elements (CRE) small molecule antagonists, cell-based qHTS assay: qHTS cell viability counter screen (AID 2060913); settings: CRE-bla HEK293T viability, CellTiter-Glo luminescence, 5 h; series mostly up to 92.4 µM; viability change, negative = cytotoxic: at the top concentration; also: nearly all actives have a fitted effect of over 40% in size
In short: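 Cytotoxicity counter screen multiplexed with the CRE-bla antagonist read: HEK293T cells in DMEM with dialyzed FBS and 25 mM HEPES were treated 3 hrs under 0.25 uM final NKH477, then viability measured by CellTiter-Glo luminescence.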
% is scaled to controls: 0 for no effect and ±100 for the full control effect; potency is read from the fitted curve at half-maximal effect.

| Structure (SMILES) | viability change, negative = cytotoxic | Potency |
| --- | --- | --- |
| C[N+]1(C)[C@@H]2CC[C@H]1CC(OC(=O)C(CO)c1ccccc1)C2 (stereo not given in full) | -1.97% [at 42.5 µM] |  |
| CCCCOC(=O)COC(=O)c1ccccc1C(=O)OCCCC |  | inactive |
| CCOC1Oc2ccc(OS(C)(=O)=O)cc2C1(C)C (stereo not given) | -4.03% |  |
| O=C1C(=O)c2cccc3cccc1c23 | 9.37% |  |
| C#CC1(O)CCCCC1 | 3.46% |  |
| O=[Se]=O |  | 30.4 µM (active) |
| [N-]=[N+]=[N-] |  | inactive |
| C#C[C@]1(O)CC[C@H]2[C@@H]3CCC4=CC(=O)CC[C@]4(C)[C@H]3CC[C@@]21C |  | inactive |
| CCCN(CC1CC1)c1c([N+](=O)[O-])cc(C(F)(F)F)cc1[N+](=O)[O-] | -1.14% |  |
| CC1=C(C(=O)Nc2ccccc2)SCCO1 |  | inactive |
| CCO/N=C(\CC)C1=C(O)CC(c2c(C)cc(C)cc2C)CC1=O (stereo not given) | 9.28% |  |
| Nc1ccccc1C(=O)OCC(O)CO (stereo not given) | 4.8% [at 42.5 µM] |  |
| O=C(N[C@H]1N=C(c2ccccc2F)c2cccc3c2N(CC3)C1=O)c1cc2ccccc2[nH]1 | -0.215% [at 42.5 µM] |  |
| O.O.O.O.O.O.O=S(=O)([O-])[O-].[Ni+2] | -0.415% [at 42.5 µM] |  |
| CCc1cnc(C2=NC(C)(C(C)C)C(=O)N2)c(C(=O)O)c1 (stereo not given) |  | inactive |
| COC(=O)C(Cl)C(=O)OC | 4.26% [at 42.5 µM] |  |
| CCOC(=O)CP(=O)(OCC)OCC | 3.36% |  |
| Clc1ccc(C(c2ccc(Cl)cc2)C(Cl)(Cl)Cl)cc1 |  | inactive |
| Oc1ccc(Cc2ccc(O)cc2)cc1 | -1.07% |  |
| CCOc1cc(OP(=S)(OC)OC)nc(CC)n1 | 0.916% |  |

| Structure (SMILES) | viability change, negative = cytotoxic | Potency |
| --- | --- | --- |
| Cc1cnc(C2=NC(C)(C(C)C)C(=O)N2)c(C(=O)O)c1 (stereo not given) | -4.65% |  |
| FC(Cl)(Cl)C(F)(Cl)Cl | 0.981% |  |
| CCOP(=S)(OCC)Oc1cnc2ccccc2n1 |  | inactive |
| CC(=O)O |  | inactive |
| CCNc1nc(Cl)nc(NCC)n1 |  | inactive |
| O=[N+]([O-])c1c(Cl)c(Cl)c(Cl)c(Cl)c1Cl |  | inactive |
| N#CSCc1ccccc1 | -3.89% |  |
| O=C1C(Cl)=C(Cl)C(=O)C(Cl)=C1Cl |  | inactive |
| C/C(=N\NC(=O)Nc1cc(F)cc(F)c1)c1ncccc1C(=O)O |  | inactive |
| CC(C)(C)C(O)(CCc1ccc(Cl)cc1)Cn1cncn1 (stereo not given) |  | inactive |
| O=[N+]([O-])O |  | inactive |
| Cc1nn(-c2cc(NS(C)(=O)=O)c(Cl)cc2Cl)c(=O)n1C(F)F | -1.84% |  |
| O=C(CCl)C(Cl)Cl | 2.64% |  |
| Cc1ccccc1CCl | 3.85% |  |
| CC(C)=CCOc1c2occc2cc2ccc(=O)oc12 | -0.113% [at 42.5 µM] |  |
| CN1C(=S)CN=C(c2ccccc2)c2cc(Cl)ccc21 | 4.05% [at 42.5 µM] |  |
| C=C(C)C(=O)OCC(CC)CCCC (stereo not given) |  | inactive |
| CCOP(=S)(S)OCC | 11.3% |  |
| CC(C)NC(C)C |  | inactive |
| COc1ccc(C(=O)N2CCCC2=O)cc1 | 0.868% [at 42.5 µM] |  |

experiment: cAMP Responsive Elements (CRE) small molecule agonists, cell-based qHTS assay: qHTS cell viability counter screen (AID 2060914); settings: CRE-bla HEK293T viability, CellTiter-Glo luminescence, 5 h; series mostly up to 92.4 µM; activity change, negative = cytotoxicity: at the top concentration; also: nearly all actives have a fitted effect of over 50% in size
In short: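 Cytotoxicity was measured as ATP luminescence (CellTiter-Glo, 30 min at room temperature) in the same wells as the CRE-bla FRET read-out. HEK293T CRE-bla cells had 3 h compound exposure at 37C/5% CO2.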

| Structure (SMILES) | activity change, negative = cytotoxicity | Potency |
| --- | --- | --- |
| C[N+]1(C)[C@@H]2CC[C@H]1CC(OC(=O)C(CO)c1ccccc1)C2 (stereo not given in full) | -7.15% [at 42.5 µM] |  |
| CCCCOC(=O)COC(=O)c1ccccc1C(=O)OCCCC |  | inactive |
| CCOC1Oc2ccc(OS(C)(=O)=O)cc2C1(C)C (stereo not given) | -14.9% |  |
| O=C1C(=O)c2cccc3cccc1c23 | -31.3% |  |
| C#CC1(O)CCCCC1 | 16.3% |  |
| O=[Se]=O |  | 17.1 µM (active) |
| [N-]=[N+]=[N-] |  | inactive |
| C#C[C@]1(O)CC[C@H]2[C@@H]3CCC4=CC(=O)CC[C@]4(C)[C@H]3CC[C@@]21C | 7.01% |  |
| CCCN(CC1CC1)c1c([N+](=O)[O-])cc(C(F)(F)F)cc1[N+](=O)[O-] | -21.4% |  |
| CC1=C(C(=O)Nc2ccccc2)SCCO1 |  | inactive |
| CCO/N=C(\CC)C1=C(O)CC(c2c(C)cc(C)cc2C)CC1=O (stereo not given) | 6.04% |  |
| Nc1ccccc1C(=O)OCC(O)CO (stereo not given) | -13% [at 42.5 µM] |  |
| O=C(N[C@H]1N=C(c2ccccc2F)c2cccc3c2N(CC3)C1=O)c1cc2ccccc2[nH]1 | 7.02% [at 42.5 µM] |  |
| O.O.O.O.O.O.O=S(=O)([O-])[O-].[Ni+2] | -22.9% [at 42.5 µM] |  |
| CCc1cnc(C2=NC(C)(C(C)C)C(=O)N2)c(C(=O)O)c1 (stereo not given) |  | inactive |
| COC(=O)C(Cl)C(=O)OC | 5.44% [at 42.5 µM] |  |
| CCOC(=O)CP(=O)(OCC)OCC | 0.446% |  |
| Clc1ccc(C(c2ccc(Cl)cc2)C(Cl)(Cl)Cl)cc1 |  | inactive |
| Oc1ccc(Cc2ccc(O)cc2)cc1 | 0.223% |  |
| CCOc1cc(OP(=S)(OC)OC)nc(CC)n1 | 4.93% |  |

| Structure (SMILES) | activity change, negative = cytotoxicity | Potency |
| --- | --- | --- |
| Cc1cnc(C2=NC(C)(C(C)C)C(=O)N2)c(C(=O)O)c1 (stereo not given) | 1.29% |  |
| FC(Cl)(Cl)C(F)(Cl)Cl | 18.7% |  |
| CCOP(=S)(OCC)Oc1cnc2ccccc2n1 |  | inactive |
| CC(=O)O |  | inactive |
| CCNc1nc(Cl)nc(NCC)n1 |  | inactive |
| O=[N+]([O-])c1c(Cl)c(Cl)c(Cl)c(Cl)c1Cl |  | inactive |
| N#CSCc1ccccc1 | 8.82% |  |
| O=C1C(Cl)=C(Cl)C(=O)C(Cl)=C1Cl |  | inactive |
| C/C(=N\NC(=O)Nc1cc(F)cc(F)c1)c1ncccc1C(=O)O |  | inactive |
| CC(C)(C)C(O)(CCc1ccc(Cl)cc1)Cn1cncn1 (stereo not given) | 11.5% |  |
| O=[N+]([O-])O |  | inactive |
| Cc1nn(-c2cc(NS(C)(=O)=O)c(Cl)cc2Cl)c(=O)n1C(F)F | 10.8% |  |
| O=C(CCl)C(Cl)Cl | 17.2% |  |
| Cc1ccccc1CCl | 11.4% |  |
| CC(C)=CCOc1c2occc2cc2ccc(=O)oc12 | -5.24% [at 42.5 µM] |  |
| CN1C(=S)CN=C(c2ccccc2)c2cc(Cl)ccc21 | -8.37% [at 42.5 µM] |  |
| C=C(C)C(=O)OCC(CC)CCCC (stereo not given) |  | inactive |
| CCOP(=S)(S)OCC | -7.69% |  |
| CC(C)NC(C)C |  | inactive |
| COc1ccc(C(=O)N2CCCC2=O)cc1 | 0.0126% [at 42.5 µM] |  |
